Results on 89 sequences are retold here after the supplement of paper PMC3334620.

The full ranking holds about 33,000 sequences; the median of “E-score (-0.5 to 0.5)” is about -0.01, and the highest 2% start at about 0.26. This is one part of a sample in which the highest values are shown more often than they occur.

The target of this assay is Ste12 (UniProt P13574). Description: PBM E-score (8-mer binding enrichment) (E-score (-0.5 to 0.5)); higher = stronger / more preferred TF binding. The following applies: protein concentration: 200 nM; construct: GST-DNA-binding domain. Here is the method: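 Universal 'all 10-mer' protein binding microarrays (Agilent AMADID 015681) probed with GST-tagged S. cerevisiae TFs (full-length or DBD) made by in vitro transcription/translation (PURExpress), about 100-200 nM. Bound TF was detected with fluorescent anti-GST. Each ungapped 8-mer (which stands for itself and its reverse complement) is scored by the PBM enrichment score (E-score), a modified Wilcoxon-Mann-Whitney statistic from -0.5 to +0.5, computed with the Universal PBM Analysis Suite. Scale: above 0.35 generally sequence-specific binding.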
Sequence of UniProt P13574 (P13574 whole entry, the tested form may be a part): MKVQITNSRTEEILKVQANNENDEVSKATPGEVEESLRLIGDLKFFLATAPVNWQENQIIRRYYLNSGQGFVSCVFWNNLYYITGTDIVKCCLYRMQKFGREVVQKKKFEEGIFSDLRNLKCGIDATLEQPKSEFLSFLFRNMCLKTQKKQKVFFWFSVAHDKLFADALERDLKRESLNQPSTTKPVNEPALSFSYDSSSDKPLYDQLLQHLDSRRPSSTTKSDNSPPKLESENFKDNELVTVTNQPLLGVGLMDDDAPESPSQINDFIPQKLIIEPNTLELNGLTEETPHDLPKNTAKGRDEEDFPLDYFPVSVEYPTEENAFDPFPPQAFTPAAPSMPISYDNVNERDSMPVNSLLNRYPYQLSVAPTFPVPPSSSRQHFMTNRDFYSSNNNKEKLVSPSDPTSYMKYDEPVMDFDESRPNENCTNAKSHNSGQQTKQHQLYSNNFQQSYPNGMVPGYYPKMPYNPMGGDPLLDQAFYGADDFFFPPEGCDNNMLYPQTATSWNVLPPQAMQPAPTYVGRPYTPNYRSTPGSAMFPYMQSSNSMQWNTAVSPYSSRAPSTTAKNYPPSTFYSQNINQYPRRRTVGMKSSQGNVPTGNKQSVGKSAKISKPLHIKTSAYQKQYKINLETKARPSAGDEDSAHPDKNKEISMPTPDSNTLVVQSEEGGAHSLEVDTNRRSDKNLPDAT
On to ATATACAT, for which the “PBM E-score” value was 0.00017.

In the case of AAAATGAG, the “PBM E-score” value is 0.124.

As for ACAAAAAT, the “PBM E-score” value stood at 0.288.

GCGTTTCA: the “PBM E-score” value amounted to 0.476.

Regarding TATTTAAA, the “PBM E-score” value was found to be 0.379.

As for ATTTGTTG, the “PBM E-score” value was 0.181.

CTTACAAA: the “PBM E-score” value turned out to be 0.143.

Turning to CCTGAAAC, the “PBM E-score” value was determined as 0.487.

In the case of ATGAGGTC, the “PBM E-score” value was determined as 0.0263.

In the case of AAGGTTCT, the “PBM E-score” value amounted to 0.0379.

As for CATTTAAG, the “PBM E-score” value came to -0.0794.

On to AACTTTAG, for which the “PBM E-score” value was determined as 0.0874.

As to AATTTTAG, the “PBM E-score” value was determined as 0.105.

On to AAGCTCGT, for which the “PBM E-score” value was -0.195.

As for TAGAAAAA, the “PBM E-score” value amounted to 0.0605.

With AAAATTGA, the “PBM E-score” value stood at 0.226.

On to ATTTTTTG, for which the “PBM E-score” value is 0.222.

AATTGAAT: the “PBM E-score” value was 0.131.

For the sequence ATTTTTCG, the “PBM E-score” value was 0.294.

With ACAAGGAC, the “PBM E-score” value is -0.129.

For AATATATG, the “PBM E-score” value amounted to 0.143.

With CGCAAGGC, the “PBM E-score” value is 0.049.

In the case of CACGAAAC, the “PBM E-score” value came out at 0.266.

For the sequence AATTGCAT, the “PBM E-score” value amounted to 0.0393.

For the sequence GTGTCTCA, the “PBM E-score” value was found to be 0.338.

In the case of GGCTGCTA, the “PBM E-score” value is -0.037.

Consider CATTGTGG, for which the “PBM E-score” value was 0.0722.

With AAACGTGT, the “PBM E-score” value was 0.123.

In the case of CAACCATC, the “PBM E-score” value was 0.109.

As for AAAGTTGA, the “PBM E-score” value was 0.111.

As to CGAAACAC, the “PBM E-score” value is 0.348.

With ACCGCCCG, the “PBM E-score” value turned out to be -0.057.

For the sequence AACTGAAC, the “PBM E-score” value was determined as 0.0813.

Take CAACAACC: the “PBM E-score” value is 0.0311.

With CTTAATAC, the “PBM E-score” value was 0.207.

On to TAAACTTA, for which the “PBM E-score” value was determined as 0.168.

AAGTATGC: the “PBM E-score” value was -0.197.

As for AAAACGCC, the “PBM E-score” value turned out to be 0.099.

With TAGTAAAA, the “PBM E-score” value stood at 0.211.

As to AATCTCCA, the “PBM E-score” value is -0.184.

Consider CAAATAAC, for which the “PBM E-score” value was 0.283.

In the case of CCCCGTTA, the “PBM E-score” value came out at -0.00038.

With CAGGGTAG, the “PBM E-score” value was -0.114.

With AACGTTTG, the “PBM E-score” value is 0.0498.

In the case of GTACCGAA, the “PBM E-score” value stood at 0.0964.

Consider AAAACAAA, for which the “PBM E-score” value was 0.293.

On to ACTGTTTC, for which the “PBM E-score” value is 0.289.

ACCGCCCC: the “PBM E-score” value amounted to 0.348.

As for GTCTAACA, the “PBM E-score” value came to -0.0889.

Turning to TCATTAAA, the “PBM E-score” value worked out at 0.324.

Take AAAATTTG: the “PBM E-score” value was 0.0212.

As for ATAACATC, the “PBM E-score” value worked out at 0.0956.

In the case of GCGGGGGA, the “PBM E-score” value worked out at -0.143.

For the sequence ATCAAAAG, the “PBM E-score” value was 0.0655.

In the case of CCCGTAAG, the “PBM E-score” value came out at -0.0733.

As to TACTTCAA, the “PBM E-score” value turned out to be 0.0645.

Take GAGCTTGA: the “PBM E-score” value was -0.176.

Regarding GTGGGCGA, the “PBM E-score” value was -0.0639.

Turning to CCGCGCGA, the “PBM E-score” value is 0.169.

With TATATGAA, the “PBM E-score” value stood at 0.17.

Consider ACACTGTC, for which the “PBM E-score” value was -0.0374.

As for TTGAAAAA, the “PBM E-score” value is 0.323.

For the sequence CGAGGACA, the “PBM E-score” value is -0.0668.

As for ATGTTCTC, the “PBM E-score” value is -0.124.

Consider AGTTTTGG, for which the “PBM E-score” value is 0.104.

As for TAAACGCA, the “PBM E-score” value is -0.0738.

Consider AGTGAACG, for which the “PBM E-score” value is -0.109.

In the case of CTGAAAAC, the “PBM E-score” value was 0.0248.

In the case of ATTATGAA, the “PBM E-score” value turned out to be 0.265.

Take ACTTAGAT: the “PBM E-score” value was -0.0771.

Consider ACATGAAA, for which the “PBM E-score” value is 0.283.

Consider CCATACCC, for which the “PBM E-score” value came to 0.128.

On to ATTTTTAG, for which the “PBM E-score” value was 0.175.

For AAGTCGTA, the “PBM E-score” value is -0.129.

For the sequence TATGGTCA, the “PBM E-score” value was found to be -0.0454.

Regarding CGGAAGAA, the “PBM E-score” value is 0.0583.

On to ACTTAAAA, for which the “PBM E-score” value was 0.183.

Take ACCATAAG: the “PBM E-score” value is -0.16.

Consider GCCAAATA, for which the “PBM E-score” value came to 0.101.

Regarding ATGTTTCG, the “PBM E-score” value stood at 0.366.

Consider AAACCCCG, for which the “PBM E-score” value was 0.28.

As for GACGTCAC, the “PBM E-score” value was -0.136.

As for AATAATAA, the “PBM E-score” value came out at 0.308.

As for CGCCTCTA, the “PBM E-score” value was found to be -0.0334.

In the case of CAATATTA, the “PBM E-score” value turned out to be 0.176.

Turning to ACGCCCAC, the “PBM E-score” value came to 0.117.

Regarding AGCGCTAT, the “PBM E-score” value worked out at 0.0744.

As to GTATGAAC, the “PBM E-score” value was -0.018.

For ATACTCGG, the “PBM E-score” value turned out to be -0.0182.
